Among the data in PubChem BioAssay (NCATS) are outcome and Potency values, retold here.

Records with an inconclusive call do not appear. Where a call stands in place of a potency, no number is given. Active and inactive are the calls of the source. Calls come from the whole dose curve; as a rule, active = well fitted curve in the direction sought with a large enough effect; inconclusive = small, poorly fitted or top-dose-only effect, or another doubt; inactive = no such curve, though single readings can be large; an effect the other way counts as inactive or inconclusive.

Assay [1] can be described thus: Confirmation and Secondary Assay for Modulators of Hemoglobin Beta Chain Splicing at IVS2 654 locus (AID 910).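 Note: HeLa cells stably carrying EGFP split by mutant beta-globin IVS2-654 intron; per-well total GFP intensity by laser scanning cytometry after 2-day treatment.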 To be noted: HeLa EGFP-654 splicing reporter, GFP fluorescence, 48 h; series mostly up to 46.1 µM. In a few lines: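 Readout: per-well total peak green fluorescence (488 nm ex, 500–520 nm em) from objects 5–250 µm, reflecting correct splicing of an EGFP-654 reporter. Compounds were applied for 2 days at 37 °C to overnight-plated HeLa EGFP-654 cells; controls were DMSO and 500 nM IVS2-654 PNA.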

Assay [2] concerns the target Cytochrome P450 2C9 (Homo sapiens) (UniProt P11712). The assay is described as follows: qHTS Assay for Inhibitors and Substrates of Cytochrome P450 2C9 (AID 883). Note: nearly all actives have a fitted effect of over 60% in size. To be noted: recombinant CYP2C9, luciferin-H luminescence, 60 min; series mostly up to 57.1 µM. In a few lines: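 Turnover of Luciferin-H (100uM, KM) by 10nM human CYP2C9 was measured over 60 min at 37C with NADPH regeneration; inhibitors and some substrates reduce luminescence. Data normalized to sulphaphenazole 57uM.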

Assay [3] concerns the target Cytochrome P450 2D6 (Homo sapiens) (UniProt P10635). The assay is described as follows: qHTS Assay for Inhibitors and Substrates of Cytochrome P450 2D6 (AID 891). Note: potency is the fitted concentration of half-maximal effect; nearly all actives have a fitted effect of over 60% in size. To be noted: recombinant CYP2D6, luciferin-ME EGE luminescence; series mostly up to 57.1 µM. In a few lines: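 Human CYP2D6 (5 nM) with 30 uM Luciferin-ME EGE (at Km) in 100 mM KPO4, compound preincubated 10 min, then NADPH regeneration system for 60 min at room temperature. Luciferin read by luminescence; normalized to 1.43 uM quinidine.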

For assay [4], the target named is Cytochrome P450 3A4 (Homo sapiens) (UniProt P08684). The assay is described as follows: qHTS Assay for Inhibitors and Substrates of Cytochrome P450 3A4 (AID 884). Note: nearly all actives have a fitted effect of over 50% in size. Particulars: recombinant CYP3A4, Luciferin-PPXE luminescence; series mostly up to 57.1 µM. The essentials:
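20 nM human CYP3A4 with 25 uM Luciferin-PPXE (at KM) in 200 mM KPO4, preincubated 10 min with compound; NADPH regeneration started a 60 min RT reaction. Luciferin detected by luminescence, normalized to 57 uM ketoconazole as full inhibition.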
(In general: qHTS replaces the single test concentration by a dilution series.)

Cytochrome P450 2D6 (Homo sapiens), sequence (P10635 whole entry, looked up): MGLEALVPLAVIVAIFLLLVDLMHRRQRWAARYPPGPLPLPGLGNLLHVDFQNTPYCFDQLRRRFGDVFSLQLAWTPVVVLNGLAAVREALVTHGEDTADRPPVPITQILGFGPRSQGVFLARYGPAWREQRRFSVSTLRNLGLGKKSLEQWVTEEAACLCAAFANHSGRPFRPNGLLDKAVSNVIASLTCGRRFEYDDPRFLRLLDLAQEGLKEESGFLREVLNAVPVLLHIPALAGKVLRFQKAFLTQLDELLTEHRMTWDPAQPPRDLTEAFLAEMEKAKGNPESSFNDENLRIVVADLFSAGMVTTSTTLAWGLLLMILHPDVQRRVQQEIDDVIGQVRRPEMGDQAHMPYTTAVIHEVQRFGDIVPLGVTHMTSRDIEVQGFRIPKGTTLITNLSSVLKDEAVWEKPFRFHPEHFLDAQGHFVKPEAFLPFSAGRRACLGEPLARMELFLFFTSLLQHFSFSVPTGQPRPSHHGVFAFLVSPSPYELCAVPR
Cytochrome P450 3A4 (Homo sapiens), sequence (P08684 whole entry, looked up): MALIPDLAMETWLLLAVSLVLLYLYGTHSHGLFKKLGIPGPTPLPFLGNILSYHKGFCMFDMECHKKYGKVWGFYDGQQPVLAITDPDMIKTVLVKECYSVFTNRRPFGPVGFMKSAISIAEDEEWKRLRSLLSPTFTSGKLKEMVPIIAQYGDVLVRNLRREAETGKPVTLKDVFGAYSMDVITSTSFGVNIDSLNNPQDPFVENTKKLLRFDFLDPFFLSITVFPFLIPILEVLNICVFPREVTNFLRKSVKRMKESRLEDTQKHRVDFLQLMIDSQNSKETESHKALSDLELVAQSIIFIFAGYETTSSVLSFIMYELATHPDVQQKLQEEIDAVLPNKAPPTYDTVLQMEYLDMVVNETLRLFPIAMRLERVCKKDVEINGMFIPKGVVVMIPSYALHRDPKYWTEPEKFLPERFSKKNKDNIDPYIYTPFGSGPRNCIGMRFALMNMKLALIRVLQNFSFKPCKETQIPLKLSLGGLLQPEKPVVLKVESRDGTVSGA
Cytochrome P450 2C9 (Homo sapiens), sequence (P11712 whole entry, looked up): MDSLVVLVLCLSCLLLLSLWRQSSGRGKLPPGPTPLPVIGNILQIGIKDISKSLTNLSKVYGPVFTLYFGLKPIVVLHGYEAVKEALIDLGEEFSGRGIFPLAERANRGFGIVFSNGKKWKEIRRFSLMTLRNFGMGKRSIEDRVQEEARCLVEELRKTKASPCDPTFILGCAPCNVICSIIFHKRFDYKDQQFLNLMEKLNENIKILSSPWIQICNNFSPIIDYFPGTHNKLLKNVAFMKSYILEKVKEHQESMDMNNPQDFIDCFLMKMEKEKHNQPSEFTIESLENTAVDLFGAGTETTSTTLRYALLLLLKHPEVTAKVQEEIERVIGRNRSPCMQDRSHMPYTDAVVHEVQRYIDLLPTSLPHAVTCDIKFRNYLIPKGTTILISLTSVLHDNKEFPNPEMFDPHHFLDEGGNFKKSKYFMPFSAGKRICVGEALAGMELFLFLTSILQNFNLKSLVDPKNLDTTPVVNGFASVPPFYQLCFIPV

As for `CCN(CCCCOC(=O)c1ccc(OC)c(OC)c1)C(C)Cc1ccc(OC)cc1` (centres undefined), the result in assay [1] was inactive.

`CCCCc1nc(Cl)c(CO)n1Cc1ccc(-c2ccccc2-c2nn[nH]n2)cc1`: the call in assay [1] was inactive.

As to `COc1ccc(CCN2CCC(Nc3nc4ccccc4n3Cc3ccc(F)cc3)CC2)cc1`, the Potency entry in assay [2] was “inactive”. In addition, the Potency in assay [3] is 7.94 µM (active). Also, the compound was classed as inactive in assay [1].

With `CCC(=O)c1c(O)cc(O)cc1O`, in assay [1], the call was inactive.

Take `CC(C)(C)CC(C)(C)c1ccc(O)c(Cc2ccc(Cl)cc2Cl)c1`: in assay [1], the compound was classed as inactive.

For `Cc1cccc(C)c1NC(=O)CN1CCN(CCCC(c2ccc(F)cc2)c2ccc(F)cc2)CC1`, the Potency result in assay [4] is “inactive”. The Potency in assay [3] was 5.01 µM (active).
